HCV inh – HCV inhibition; Huh7.5.1 HCVcc-Cre infection, luciferase reporter, 44 h; Potency, µM (top dose mostly 41.8 µM), inactives show at the top dose activity change, negative = inhibition, usual class: inhibitors; hit rate 3.4% among 340,000; AID 651820
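Whole-lifecycle infectious HCVcc-Cre system; cells 1,000/well, compound then virus (~0.5 moi) added 4 h after plating, 44 h culture. Luciferase read 15 sec following 15 min substrate incubation, room temp.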
AmpC no deterg – inhibitors of E. coli AmpC beta-lactamase without detergent | Potency, µM (top dose mostly 57.1 µM), for the others: top-dose activity change, negative = inhibition, most hits filed as inhibitors | hit rate 0.52% among 330,000 | AmpC nitrocefin hydrolysis, absorbance 480 nm, 0.0001% Triton | P00811;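 also: plate controls were no compound for no effect and no enzyme for full effect; nearly all actives have a fitted effect of over 20% in size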
Target sequence (P00811 whole entry, looked up): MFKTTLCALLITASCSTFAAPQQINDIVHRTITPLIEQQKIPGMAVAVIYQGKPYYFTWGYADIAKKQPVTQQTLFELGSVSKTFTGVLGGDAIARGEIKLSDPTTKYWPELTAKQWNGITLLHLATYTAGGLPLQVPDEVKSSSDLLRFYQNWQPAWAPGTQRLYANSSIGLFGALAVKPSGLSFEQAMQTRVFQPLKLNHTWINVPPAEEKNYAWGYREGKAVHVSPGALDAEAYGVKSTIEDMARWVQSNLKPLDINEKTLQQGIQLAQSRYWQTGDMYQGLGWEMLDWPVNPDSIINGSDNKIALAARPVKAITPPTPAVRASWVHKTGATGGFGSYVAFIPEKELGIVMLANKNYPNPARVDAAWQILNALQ
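20 mM phosphate pH 7.0 + 0.01% (detergent screen) or 0.0001% Triton X-100; 5.3 nM AmpC reagent; cpd preinc 15 min RT; nitrocefin (800 uM stock) to start; A480 q20 s × 4 min; Activity was normalised to no-enzyme and no-compound control wells.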
Pf growth 48h – P. falciparum growth inhibition at 48 hours (one generation); P. falciparum luciferase growth in erythrocytes, 48 h; Potency, µM (titrated, usually from 28.7 µM), for inactives: at the top dose activity change, negative = inhibition, actives largely listed as inhibitors; hit rate 5.9% among 310,000
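Growth was read as firefly luciferase luminescence after a 48 h, 37 C, 5% CO2 exposure of compounds to reporter-bearing P. falciparum cultures (0.1% parasitemia, 2% hematocrit final) in Albumax-supplemented RPMI 1640.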
AmpC detergent – inhibitors of E. coli AmpC beta-lactamase with detergent | AID 485294 | AmpC hydrolysis of nitrocefin, absorbance 480 nm, 0.01% Triton | hit rate 0.041% among 370,000 | P00811 | Potency, µM (series often up to 114 µM), inactives show at the top dose activity change, negative = inhibition, usual class: inhibitors;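 also: 0% = no-compound wells and -100% = no-enzyme wells; nearly all actives have a fitted effect of over 25% in size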
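20 mM phosphate pH 7.0 + 0.01% (detergent screen) or 0.0001% Triton X-100; 5.3 nM AmpC reagent; cpd preinc 15 min RT; nitrocefin (800 uM stock) to start; A480 q20 s × 4 min; Activity was normalised to no-enzyme and no-compound control wells.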
AMA1-RON2 inh – inhibitors of Plasmodium falciparum AMA1-RON2 interaction. AlphaScreen AMA1-biotinylated RON2 peptide binding. Potency, µM (titrated, usually from 58.2 µM), for the others: at the highest dose activity change, negative = inhibition, actives largely listed as inhibitors. hit rate 0.2% among 360,000. AID 720542;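 also: 0% = vehicle wells and -100% = peptide control; nearly all actives have a fitted effect of over 45% in size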
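AMA1 (3D7) with his tag at 25 nM final met compounds first, then biotinylated RON2 peptide at 25 nM; detection used donor plus acceptor beads, 10 µg/mL apiece, read by AlphaScreen after 30 min at room temperature.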
Pf growth 96h – P. falciparum growth inhibition at 96 hours; P. falciparum luciferase reporter growth, 96 h; Potency, µM (doses to about 28.7 µM), for inactives: at the highest dose activity change, negative = inhibition, most hits filed as inhibitors; hit rate 6.9% among 320,000; AID 504834
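Delayed-death screen, second-generation endpoint: infected erythrocytes, 2% hematocrit, 0.05% parasitemia final; 96 hours at 37 C, 5% CO2; luciferase detection reagent; luminescence decrease equals reduced growth.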
The depositor's hits bear a star; [ ] = remark or other dose. Sampled rows, rich in hits. Any-hit rate of the full collection: about 11%. Calls follow the shape of the dose curve; as a rule, active = well fitted curve in the direction sought with a large enough effect; inconclusive = small, poorly fitted or top-dose-only effect, or another doubt; inactive = no such curve, though single readings can be large; an effect the other way counts as inactive or inconclusive. Unless noted, % is scaled to controls: 0 for no effect and ±100 for the full control effect; potency is read from the fitted curve at half-maximal effect.

For O=C(Nc1nccs1)c1ccc(-c2ccccc2[N+](=O)[O-])o1 the results were HCV inh inconclusive, AmpC no deterg -45%, Pf growth 48h 110%, AmpC detergent -6%, AMA1-RON2 inh 66% and Pf growth 96h 27%.
`COc1cccc(C(=O)c2cn(CC(=O)NCc3ccco3)c3nc(C)ccc3c2=O)c1` gave HCV inh 1%, AmpC no deterg -23%, Pf growth 48h -18%, AmpC detergent inconclusive, AMA1-RON2 inh -10% and Pf growth 96h 4.1µM*.
For CCOC(=O)/C(C#N)=C/c1ccc(-c2ccc(C)cc2)o1 the results were AmpC detergent 2%.
COc1cc(/C=N/Nc2cccc3cccnc23)cc(OC)c1O was read as HCV inh 22µM*, AmpC no deterg 0%, Pf growth 48h inconclusive, AmpC detergent -4%, AMA1-RON2 inh -10% and Pf growth 96h 7%.
COc1cccc(Cn2nnc(C(=O)NCc3ccc4c(c3)OCO4)c2N)c1 was read as HCV inh -26%, AmpC no deterg 35µM*, Pf growth 48h 17%, AmpC detergent 1%, AMA1-RON2 inh 11% and Pf growth 96h inconclusive.
`Cn1c(SCC(=O)N2CCCc3ccccc32)nnc1-c1ccco1` gave HCV inh inconclusive, AmpC no deterg -7%, Pf growth 48h -1%, AmpC detergent 2%, AMA1-RON2 inh 0% and Pf growth 96h 2%.
N#CCC(=O)N1CCn2c1nc1ccccc12 was read as HCV inh 8%, AmpC no deterg -7%, Pf growth 48h -1%, AmpC detergent 0%, AMA1-RON2 inh -3% and Pf growth 96h 15%.
Screening OCC1(CCc2ccccc2)CCN(Cc2ccc(OC(F)F)cc2)CC1 returned HCV inh -30%, AmpC no deterg 6%, Pf growth 48h -28%, AmpC detergent -6%, AMA1-RON2 inh 10% and Pf growth 96h 13µM*.
Screening CCOC(=O)c1c(NC(=O)c2cc(OCC)c(OCC)c(OCC)c2)sc2c1CCCCC2 returned AmpC detergent 8%.
Screening COc1cc(NC(=O)CC2C(=O)N(c3cccc(C)c3)C(=O)N2Cc2ccc(F)cc2)cc(OC)c1 (stereo not drawn) returned AmpC detergent 11%.
For Cc1ccc(NC(=O)CSCn2nnc3c(=O)[nH]c(Cc4ccc(F)cc4)nc32)c(C)c1 the results were AmpC detergent 1%.
Cc1ccc(-c2nc3cnccn3c2Nc2ccc3c(c2)OCO3)o1 was read as HCV inh -9%, AmpC no deterg 2.8µM*, Pf growth 48h inconclusive, AmpC detergent inconclusive, AMA1-RON2 inh -18% and Pf growth 96h inconclusive.
`COc1ccc(Nc2nc(-c3ccc(C)cc3)nc3ccccc23)c(OC)c1` gave AmpC detergent 9%.
`O=C(NC1(C(=O)NC2CCCC2)CCCCC1)c1ccc2c(c1)OCO2` gave HCV inh 7%, AmpC no deterg -19%, Pf growth 48h -17%, AmpC detergent -9%, AMA1-RON2 inh -5% and Pf growth 96h 9.3µM*.
CN(Cc1ccccc1)S(=O)(=O)c1nnc(NC(=O)c2ccccc2Cl)s1 was read as AmpC detergent 13%.
Screening Cc1cccc(NCc2ccc(O)c3ncccc23)c1C returned HCV inh inconclusive, AmpC no deterg -14%, Pf growth 48h -18%, AmpC detergent 3%, AMA1-RON2 inh -82% and Pf growth 96h 23%.
Screening Cc1cccc(C)c1NC(=O)CSc1nc2ccccc2c(=O)[nH]1 returned HCV inh inconclusive, AmpC no deterg -25%, Pf growth 48h 0%, AmpC detergent -11%, AMA1-RON2 inh 5% and Pf growth 96h 0.41µM*.
For O=C(NC(Cc1c[nH]c2ccccc12)c1nnc2n1CCCCC2)c1ccccc1 (stereo not drawn) the results were HCV inh inconclusive, AmpC no deterg 30%, Pf growth 48h 15%, AmpC detergent 0%, AMA1-RON2 inh 2% and Pf growth 96h 41%.
Screening Cc1occc1C(=O)Nc1cccc(C(F)(F)F)c1 returned HCV inh -27%, AmpC no deterg -27%, Pf growth 48h 6%, AmpC detergent -2%, AMA1-RON2 inh -1% and Pf growth 96h 19%.
For CCCc1cc(=O)n2[nH]c(NC(=O)c3ccc(C(C)(C)C)cc3)nc2n1 the results were AmpC detergent 8%.
For Cc1c(C(=O)Nc2ccc3c(c2)OCCO3)sc2nc(-c3ccccc3)cn12 the results were HCV inh 2.5µM*, AmpC no deterg 2%, Pf growth 48h inconclusive, AmpC detergent 1%, AMA1-RON2 inh -24% and Pf growth 96h inconclusive.
COc1cccc(C(=O)CSc2nnc(CNc3nc(-c4ccccc4)cs3)n2C)c1 was read as HCV inh -6%, AmpC no deterg inconclusive, Pf growth 48h inconclusive, AmpC detergent -1%, AMA1-RON2 inh 5% and Pf growth 96h 20%.
`CCCCCCCn1c(=O)c(C(=O)OC)c(N)c2ccccc21` gave HCV inh inconclusive, AmpC no deterg 92%, Pf growth 48h inconclusive, AmpC detergent 1%, AMA1-RON2 inh 1% and Pf growth 96h inconclusive.
For CSc1ccc(CN(C)C(=O)C2CCN(C(=O)Nc3ccccc3)CC2)cc1 the results were HCV inh 10µM*, AmpC no deterg 14%, Pf growth 48h inconclusive, AmpC detergent 3%, AMA1-RON2 inh 27% and Pf growth 96h 7%.
For Cc1noc(C)c1S(=O)(=O)N(C)C[C@H]1Oc2ccc(NS(=O)(=O)c3ccc(F)cc3)cc2C(=O)N([C@H](C)CO)C[C@@H]1C the results were HCV inh -11%, AmpC no deterg 102% and AMA1-RON2 inh 29%.
`COc1cccc(C2CC(=O)Nc3c2c(=O)nc2c(C)cccn32)c1OC` (stereo not drawn) gave AmpC detergent 11%.
`Cc1noc(C)c1C(=O)Nc1cc(Cl)ccc1N1CCOCC1` gave HCV inh 10µM*, AmpC no deterg 21%, Pf growth 48h -21%, AmpC detergent 2%, AMA1-RON2 inh 7% and Pf growth 96h inconclusive.
For Cc1ccccc1C(=O)N1N=C(c2ccc(NS(C)(=O)=O)cc2)CC1c1cccs1 (stereo not drawn) the results were HCV inh 1%, AmpC no deterg -9%, Pf growth 48h inconclusive, AmpC detergent 13%, AMA1-RON2 inh -2% and Pf growth 96h 1.7µM*.
`Cc1c(-c2nnc(SCC(=O)Nc3ccc(Br)cc3)o2)nnn1-c1ccc(F)cc1` gave AmpC detergent 14%.
`COC(=O)c1ccc(C(=O)Nc2ccc(N)cc2N)cc1` gave HCV inh -15%, AmpC no deterg 4%, Pf growth 48h 4.1µM*, AmpC detergent inconclusive, AMA1-RON2 inh -21% and Pf growth 96h -9%.

High-throughput results: PubChem, National Center for Advancing Translational Sciences (NCATS)
